The structures appear in SMILES notation. Active and inactive are the calls of the source.

Experimental findings from PubChem BioAssay are described below.

The subject of experiment [1] is Plasmodium falciparum Sir2 (PF13_0152, Sir2A). The experiment is described as follows: Plasmodium falciparum Sir2A binding compounds – biochemical, small-molecule microarray, 635 nm fluorescence, primary screen (AID 1098).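 Note: score merges spot fluorescence intensity with its signal-to-noise ratio.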 The following applies: fluorescence 635 nm, higher = more signal.
Experiment [2] can be described thus: probe aDKK1 binding to arrayed compounds – biochemical, biotinylated probe, 635/667 nm fluorescence, primary screen (AID 1099).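 Note: score merges 667nm spot fluorescence with signal to noise across triplicate slides.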 The following applies: small-molecule microarray, higher = more signal.
Experiment [3] can be described thus: probe aCHRDL2 binding to arrayed compounds – biochemical, biotinylated probe, 635/667 nm fluorescence, primary screen (AID 1100). The following applies: small-molecule microarray, higher = more signal.
Experiment [4] can be described thus: change in splice reporter luminescence, either direction, cell-based, HEK293, spliceosome inhibition project, primary screen (AID 1101).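 Note: HEK293 cells carrying a splicing-competent luciferase reporter gene; test concentration not given here.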 The note with it: HEK293 splicing luciferase reporter, 24 h, higher = more signal, called active from +8 up or from −8 down.
Experiment [5] has as its target Fibroblast growth factor 10 (Homo sapiens) (UniProt O15520). The experiment is described as follows: compounds binding fibroblast growth factor 10 – biochemical, small-molecule microarray, 635 nm fluorescence, primary screen (AID 1102). The note with it: FGF10 binding, fluorescence 635 nm, higher = more signal.
The subject of experiment [6] is glycogen synthase kinase-3 (GSK3A per assay name; protocol says GSK3B). The experiment is described as follows: compounds binding glycogen synthase kinase-3 – biochemical, small-molecule microarray, 635 nm fluorescence, GSK3A, primary screen (AID 1103). Note: the record names both GSK3A and GSK3B. The following applies: fluorescence 635 nm, higher = more signal.
Experiment [7] concerns the target Epidermal growth factor receptor (Homo sapiens) (UniProt P00533). The experiment is described as follows: compounds binding epidermal growth factor receptor – biochemical, small-molecule microarray, 635 nm fluorescence, primary screen (AID 1104).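 Note: score merges 667 nm emission intensity with spot signal to noise over triplicate slides.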 The following applies: EGFR binding, higher = more signal.
The target in experiment [8] is Follistatin-related protein 3 (Homo sapiens) (UniProt O95633). The experiment is described as follows: compounds binding follistatin-related protein 3 – biochemical, small-molecule microarray, 635 nm fluorescence, primary screen (AID 1105).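 Note: score merges emission near 667 nm and signal to noise per printed spot across three slides.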 The note with it: FSTL3 binding, higher = more signal.
The target of experiment [9] is Dickkopf-related protein 1 (Homo sapiens) (UniProt O94907). The experiment is described as follows: small molecules binding DKK1 protein – biochemical, small-molecule microarray, 635 nm fluorescence scan, primary screen (AID 1106).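 Note: score merges emission near 667 nm with signal to noise over three replicate slides.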 The following applies: higher = more signal.
Experiment [10] concerns Inhibin beta A chain (activin A). Description: small molecules binding activin A – biochemical, small-molecule microarray, 635 nm fluorescence scan, primary screen (AID 1107).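 Note: mouse activin A protein probed at 4.33 µg/mL on printed slides; score merges bound-protein fluorescence near 667 nm with spot signal-to-noise.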 The note with it: INHBA, higher = more signal.
For experiment [11], the system named is Human papillomavirus type 1a protein E7 (residues 44-93). The experiment is described as follows: small molecules binding HPV E7 44-93 – biochemical, small-molecule microarray, residues 44-93, 635 nm fluorescence, primary screen (AID 1108).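 Note: E7 fragment applied at 1 µg/mL in TBST for 1 h at 4 C; score combines spot fluorescence with its signal to noise ratio.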 The following applies: fluorescence 635 nm, higher = more signal.
The nature of experiment [12]: hepatitis C replication reporter changes, two-sided – Huh7 cells, luciferase reporter, HCV replication inhibitor project, primary screen (AID 1109).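 Note: huh7 hepatoma cells harbouring a luciferase neomycin HCV replicon reporter; luciferase luminescence as measure of HCV replicon replication; test concentration not given here.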 The note with it: Huh7 HCV replicon luciferase reporter, 48 h; higher = more signal. (In general: Reporter assays use an easily measured gene product as a stand-in for the process of interest.)
For experiment [13], the target named is Left-right determination factor 2 (Homo sapiens) (UniProt O00292). The experiment is described as follows: small molecules binding LEFTY2 protein – biochemical, small-molecule microarray, 635 nm fluorescence scan, primary screen (AID 1110). The following applies: higher = more signal.
Experiment [14] concerns the target Calmodulin-1 (Homo sapiens) (UniProt P0DP23). The experiment is described as follows: small molecules binding calmodulin-1 with EGTA – biochemical, small-molecule microarray, Cy5-labelled CALM1, profiling panel (AID 1111).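 Note: labelled calmodulin applied in Tris saline Tween buffer holding calcium plus EGTA and DTT.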 The note with it: Cy5-CALM1 binding fluorescence, higher = more signal.
The target is the same in experiment [15]. The experiment is described as follows: small molecules binding Ca-loaded calmodulin-1 – biochemical, small-molecule microarray, Cy5-labelled CALM1, plus calcium, artefact control for SMM control-protein annotation, profiling panel (AID 1112).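 Note: score merges spot fluorescence with signal to noise from triplicate slides.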 The note with it: Cy5-CALM1 binding fluorescence, higher = more signal.
Experiment [16] in a line: probe aWnt5a binding to arrayed compounds – biochemical, biotinylated probe, 635/667 nm fluorescence, primary screen (AID 1113).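 Note: score merges 667 nm fluorescence intensity with signal-to-noise per printed feature.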 The note with it: small-molecule microarray, higher = more signal.
Experiment [17] is described as follows: probe aShh binding to arrayed compounds – biochemical, biotinylated probe, 635/667 nm fluorescence, primary screen (AID 1114).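 Note: probe is biotin-labelled aShh protein from a stem cell growth factor screen; measures binding of labelled protein to compounds printed on the slide; score merges feature fluorescence at 667 nm with signal-to-noise.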 The note with it: small-molecule microarray, higher = more signal.
Experiment [18] can be described thus: probe aNog binding to arrayed compounds – biochemical, biotinylated probe, 635/667 nm fluorescence, primary screen (AID 1115).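 Note: probe is biotinylated aNog protein used at 0.15 µg/mL for 1 h at 4 C; z-score combines 667 nm fluorescence of each spot with its signal to noise.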 The note with it: small-molecule microarray, higher = more signal.
Experiment [19] concerns the target Torsin-1A-interacting protein 1 (Homo sapiens) (UniProt Q5JTV8). Description: compound microarray binding of lysate hLAP1 – cell lysate, small-molecule microarray, COS7 lysate, 635/667 nm fluorescence, primary screen (AID 1116). The following applies: 635 nm fluorescence, higher = more signal.
In experiment [20] the target is Alpha-bungarotoxin (Bungarus multicinctus) (UniProt P60615). The experiment is described as follows: compounds binding labelled alpha-BTX control protein – biochemical, small-molecule microarray, Alexa647 label, 635/667 nm fluorescence, artefact control for SMM control protein annotation, profiling panel (AID 1117). The following applies: alpha-BTX-A647 binding fluorescence, higher = more signal.
Chain of Alpha-bungarotoxin (Bungarus multicinctus) (P60615 whole entry, looked up): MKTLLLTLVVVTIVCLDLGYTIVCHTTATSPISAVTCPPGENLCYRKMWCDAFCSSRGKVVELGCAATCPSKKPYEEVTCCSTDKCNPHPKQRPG

Chain of Follistatin-related protein 3 (Homo sapiens) (O95633 whole entry, looked up): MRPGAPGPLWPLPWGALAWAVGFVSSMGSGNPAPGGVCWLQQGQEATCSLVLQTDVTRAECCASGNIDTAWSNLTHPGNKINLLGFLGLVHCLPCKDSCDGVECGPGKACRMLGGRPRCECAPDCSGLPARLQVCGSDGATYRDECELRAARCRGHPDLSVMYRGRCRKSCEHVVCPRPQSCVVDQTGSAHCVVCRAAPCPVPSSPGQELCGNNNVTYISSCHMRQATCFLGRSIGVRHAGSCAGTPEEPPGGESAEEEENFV
Chain of Dickkopf-related protein 1 (Homo sapiens) (O94907 whole entry, looked up): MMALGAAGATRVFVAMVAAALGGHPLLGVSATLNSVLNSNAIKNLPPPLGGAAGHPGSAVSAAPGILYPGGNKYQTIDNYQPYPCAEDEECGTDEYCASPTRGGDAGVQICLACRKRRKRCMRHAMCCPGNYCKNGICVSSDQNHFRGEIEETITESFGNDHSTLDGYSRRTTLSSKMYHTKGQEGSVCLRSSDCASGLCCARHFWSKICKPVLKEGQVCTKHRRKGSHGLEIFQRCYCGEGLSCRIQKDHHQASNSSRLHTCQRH
Chain of Left-right determination factor 2 (Homo sapiens) (O00292 whole entry, looked up): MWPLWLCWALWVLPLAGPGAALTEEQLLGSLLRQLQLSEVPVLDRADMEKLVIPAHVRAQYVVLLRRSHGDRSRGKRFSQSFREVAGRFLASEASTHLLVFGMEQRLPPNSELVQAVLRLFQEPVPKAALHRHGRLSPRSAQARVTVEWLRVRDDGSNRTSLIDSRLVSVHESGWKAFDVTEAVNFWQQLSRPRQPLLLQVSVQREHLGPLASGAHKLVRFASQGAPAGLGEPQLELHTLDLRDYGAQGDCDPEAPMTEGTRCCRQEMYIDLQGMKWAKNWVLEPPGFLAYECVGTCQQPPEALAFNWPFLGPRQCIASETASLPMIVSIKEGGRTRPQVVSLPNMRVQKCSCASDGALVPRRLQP
Chain of Epidermal growth factor receptor (Homo sapiens) (P00533 whole entry, looked up): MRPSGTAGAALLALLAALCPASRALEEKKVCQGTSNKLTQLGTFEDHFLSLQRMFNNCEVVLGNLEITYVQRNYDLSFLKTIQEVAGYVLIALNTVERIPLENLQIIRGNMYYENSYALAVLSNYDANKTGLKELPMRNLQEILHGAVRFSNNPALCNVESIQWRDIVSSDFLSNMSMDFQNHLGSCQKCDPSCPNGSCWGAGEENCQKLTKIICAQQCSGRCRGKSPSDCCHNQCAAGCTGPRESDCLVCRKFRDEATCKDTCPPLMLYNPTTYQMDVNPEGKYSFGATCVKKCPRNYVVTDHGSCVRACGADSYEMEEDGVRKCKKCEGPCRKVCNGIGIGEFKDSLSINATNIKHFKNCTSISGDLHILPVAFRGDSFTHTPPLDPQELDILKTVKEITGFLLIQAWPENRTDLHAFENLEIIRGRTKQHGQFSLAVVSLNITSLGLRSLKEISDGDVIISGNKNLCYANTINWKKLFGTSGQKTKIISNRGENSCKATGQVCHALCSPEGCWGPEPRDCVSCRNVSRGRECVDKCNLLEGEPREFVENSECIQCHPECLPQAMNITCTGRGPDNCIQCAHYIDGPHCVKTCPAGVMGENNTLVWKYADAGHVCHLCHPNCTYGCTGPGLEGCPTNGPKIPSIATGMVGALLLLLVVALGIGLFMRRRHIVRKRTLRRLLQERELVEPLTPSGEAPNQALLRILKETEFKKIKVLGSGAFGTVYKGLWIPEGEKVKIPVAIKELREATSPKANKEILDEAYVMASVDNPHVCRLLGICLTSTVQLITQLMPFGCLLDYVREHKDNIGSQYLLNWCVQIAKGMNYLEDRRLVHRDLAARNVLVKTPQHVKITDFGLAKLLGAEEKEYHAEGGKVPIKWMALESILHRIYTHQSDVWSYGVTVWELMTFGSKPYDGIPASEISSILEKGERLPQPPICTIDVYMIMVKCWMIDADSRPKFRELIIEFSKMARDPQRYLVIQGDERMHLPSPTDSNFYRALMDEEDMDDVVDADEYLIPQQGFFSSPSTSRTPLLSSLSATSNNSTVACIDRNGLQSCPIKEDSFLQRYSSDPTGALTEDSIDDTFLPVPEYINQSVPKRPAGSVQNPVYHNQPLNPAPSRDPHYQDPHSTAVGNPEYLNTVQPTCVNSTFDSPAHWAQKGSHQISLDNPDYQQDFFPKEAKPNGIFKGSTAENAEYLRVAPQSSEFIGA
Chain of Torsin-1A-interacting protein 1 (Homo sapiens) (Q5JTV8 whole entry, looked up): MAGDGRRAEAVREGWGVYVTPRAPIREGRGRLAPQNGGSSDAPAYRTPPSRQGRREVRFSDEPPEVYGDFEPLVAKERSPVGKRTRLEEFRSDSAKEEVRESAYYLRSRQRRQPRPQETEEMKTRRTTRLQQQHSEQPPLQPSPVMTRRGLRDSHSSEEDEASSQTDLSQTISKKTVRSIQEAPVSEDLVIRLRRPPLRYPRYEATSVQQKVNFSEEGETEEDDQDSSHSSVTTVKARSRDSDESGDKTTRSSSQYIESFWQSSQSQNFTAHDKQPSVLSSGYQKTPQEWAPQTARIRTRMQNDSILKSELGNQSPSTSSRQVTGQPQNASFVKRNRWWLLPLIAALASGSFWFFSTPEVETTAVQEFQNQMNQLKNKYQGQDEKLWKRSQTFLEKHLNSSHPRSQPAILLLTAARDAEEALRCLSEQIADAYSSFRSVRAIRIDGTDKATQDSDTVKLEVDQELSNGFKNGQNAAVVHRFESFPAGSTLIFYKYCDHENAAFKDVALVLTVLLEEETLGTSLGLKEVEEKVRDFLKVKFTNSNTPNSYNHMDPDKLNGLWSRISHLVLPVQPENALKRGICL
Chain of Fibroblast growth factor 10 (Homo sapiens) (O15520 whole entry, looked up): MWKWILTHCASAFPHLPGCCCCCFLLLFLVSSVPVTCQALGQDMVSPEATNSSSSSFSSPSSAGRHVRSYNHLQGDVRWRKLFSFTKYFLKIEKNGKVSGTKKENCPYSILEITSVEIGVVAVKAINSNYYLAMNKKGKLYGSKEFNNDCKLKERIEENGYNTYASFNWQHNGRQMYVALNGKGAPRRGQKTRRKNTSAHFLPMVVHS

Consider `O=C1C[C@]2(c3ccc([N+](=O)[O-])cc3)C(=O)N(Cc3ccccc3)c3cc(CO)ccc3[C@H]2N1CC12CC3CC(CC(C3)C1)C2`, for which the composite z-score was -1.44 in [1]; 1.03 in [2]; 0.259 in [3]; -0.36 in experiment [5]; -0.855 in experiment [6]; -0.478 in [7]. The composite z-score was -0.791 in experiment [8]; -0.852 in experiment [9]; -0.544 in experiment [10]; -0.864 in experiment [11]; -1.11 in experiment [13]; -0.393 in experiment [14]. Also, the composite z-score in [15] is -0.11; in [16], -0.281; in experiment [17], -0.408; in [18], -0.103; in experiment [19] it was -0.0647; in experiment [20], -0.814. For the same compound, the z-score in [4] is 1.39 (inactive); in experiment [12], -0.411.

For the compound `[N-]=[N+]=Nc1ccccc1[C@@H]1OC(c2ccc(OCCCO)cc2)=N[C@]1(CCS(=O)(=O)c1ccccc1)C(=O)NCCN1CCOCC1`, the composite z-score in [1] stood at 1.25; in experiment [2], 1.1; in [3], 1.2; in [5], 0.832; in [6], 1.29; in experiment [7], 0.652. Moreover, the composite z-score was 0.374 in [8]; -0.0291 in experiment [9]; 1.28 in [10]; 1.47 in experiment [11]; 0.382 in experiment [13]; 0.03 in experiment [14]. Moreover, the composite z-score in experiment [15] was found to be 0.0093; in experiment [16], 0.0814; in experiment [17], 0.337; in experiment [18] it was 0.675; in experiment [19], 1.26; in experiment [20], 0.737. The z-score was -0.582 (inactive) in experiment [4] and -0.485 in experiment [12].

Consider `O=C1OCC=C[C@H]2OC34C=CCN(c5ccc(Cl)cc5)C(=O)[C@H]3N(CCCCCO)C(=O)[C@@H]4[C@@H]12` (stereo not given in full), for which the composite z-score in [1] is 0.311; in experiment [2] it was -0.204; in experiment [3], 0.822; in experiment [5], -1.23; in experiment [6], -1.26; in experiment [7], -1.44. Also, the composite z-score is -1.51 in experiment [8]; -1.22 in experiment [9]; -0.262 in experiment [10]; -0.932 in experiment [11]; -1.92 in experiment [13]; -0.501 in [14]. Further, the composite z-score in experiment [15] is 0.0666; in experiment [16] it was -0.172; in experiment [17] it was 0.0121; in experiment [18] it was 0.347; in experiment [19] it was 0.0462; in experiment [20], -1.64. Further, the z-score in experiment [4] was -0.784 (inactive); in experiment [12], -0.621.

Take `NC(=O)NCC#Cc1ccc2c(c1)[C@]1(C(=O)N2)[C@H](c2ccc(O)cc2)N2[C@H](c3ccccc3)[C@H](c3ccccc3)OC(=O)[C@H]2[C@@H]1C(=O)Nc1nc2ccccc2s1`: the composite z-score was 0.836 in experiment [1]; 0.645 in experiment [2]; 0.985 in experiment [3]; 1.25 in experiment [5]; 0.0394 in experiment [6]; 0.581 in experiment [7]. Besides, the composite z-score worked out at 1.05 in [8]; 0.666 in [9]; 1.17 in experiment [10]; 0.89 in experiment [11]; 0.413 in experiment [13]; 0.563 in experiment [14]. Besides, the composite z-score in [15] worked out at 0.229; in [16] it was 0.168; in experiment [17] it was 0.246; in [18] it was 0.563; in experiment [19] it was 0.633; in experiment [20], 1.23. Also, the z-score in experiment [4] was 1.11 (inactive); in [12], -1.27.

`CCCc1cccc(=O)o1`: the composite z-score in experiment [1] is 0.521; in experiment [2], -0.161; in experiment [3], -0.401; in experiment [5], 0.215; in experiment [6], 1.04; in experiment [7] it was -0.21. Besides, the composite z-score in [8] came out at 0.182; in experiment [9], 0.646; in experiment [10] it was 1.06; in experiment [11], 0.364; in [13] it was 0.427; in experiment [14] it was 0.0369. Besides, the composite z-score in experiment [15] is -0.116; in experiment [16], 0.0037; in experiment [17], 0.0723; in [18], 0.0638; in [19], 0.898; in experiment [20] it was 0.696. Further, the results for the z-score in experiment [4] and in experiment [12] were -0.396 (inactive) and -0.672, respectively.

With `COCC(=C=CC[C@H](O)c1cccc(OCCO)c1)C[C@H](O)c1ccccn1`, the composite z-score in [1] is 0.543; in experiment [2], 0.161; in [3] it was -0.173; in experiment [5], 1.3; in experiment [6] it was -0.214; in [7] it was -0.366. In addition, the composite z-score was -0.0496 in experiment [8]; 0.354 in experiment [9]; 0.281 in experiment [10]; 0.0462 in experiment [11]; -0.0587 in experiment [13]; -0.319 in [14]. The composite z-score in experiment [15] was -0.621; in [16] it was 0.0151; in experiment [17], 0.0952; in [18], 0.167; in experiment [19], 1.68; in experiment [20] it was 1.26. Further, the results for the z-score in experiment [4] and in experiment [12] were -1 (inactive) and -0.0093, respectively.
